SMILES strings stand for the structures.

In the test the target is AMP-activated protein kinase, AMPK (Homo sapiens) (UniProt P54646+O43741+P54619+Q9UGJ0+Q9Y478+Q13131+Q9UGI9). The test is described as follows: AMP-dependent Kinase enzyme assay. An in vitro enzyme assay that detects ADP turnover that is directly proportional to AMPK activity. This uses naive AMPK that is activated during the assay with MK-8722. The format is functional. Also noted: scale not given: direction of the effect not stated beside the values. The note with it: 30 µM.
Regarding `C[C@@H]1CN(Cc2cc3ccccc3n2C)CC[C@@]1(O)C1CC1`, the Percent Effect is 14.8%.

Regarding `Cc1c(CN2CCc3[nH]cnc3C2C2CC2)[nH]c2ccc(F)cc12` (stereo not given), the Percent Effect was 3.62%.

For `Cn1ncc2c1CCCC2NCc1cccnc1` (stereo not given), the Percent Effect was found to be 5.94%.

Regarding `COc1nsc2nc(C3CCCN3C(C)=O)ccc12` (stereo not given), the Percent Effect was determined as 7.38%.

Take `COc1ccc(NC(=O)Cc2c(C)nn(C)c2C)cc1F`: the Percent Effect turned out to be 1.16%.

In the case of `Cc1cccc(C(=O)Nc2c(C(N)=O)n[nH]c2C)c1C`, the Percent Effect was -0.641%.

Consider `CCCn1ccnc1-c1cccc(NC(=O)[C@H]2CCC(=O)N2)c1`, for which the Percent Effect worked out at 11.3%.

Take `CC(=O)NCC(=O)Nc1cc(C)n(-c2ccc(Cl)cc2Cl)n1`: the Percent Effect was 3.23%.

`Cc1cc(=O)[nH]c(-n2nc(-c3ccccc3)cc2N)n1`: the Percent Effect was -11.4%.

`COC(=O)C(NC(=O)c1cc(F)cc(F)c1)c1cccnc1` (stereo not given): the Percent Effect amounted to 2.18%.

Take `CC(C)n1ccnc1C1CCN(c2nccc(C(F)(F)F)n2)CC1`: the Percent Effect is 15.9%.

In the case of `Cc1cc(O)n2nc(C3CCN(C(=O)c4ccccn4)CC3)cc2n1`, the Percent Effect was 6.67%.

In the case of `c1ccn2c(C3CCCN3Cc3nc(C4CC4)no3)nnc2c1` (stereo not given), the Percent Effect was found to be 2.28%.

For `CCC1(CC)CC(=O)N(CC(O)c2cccc(Br)c2)C1=O` (stereo not given), the Percent Effect stood at 17.2%.

Take `Cc1ccccc1SCC(=O)N[C@H]1CC[C@H](n2cnnc2)CC1`: the Percent Effect turned out to be 1.98%.

For the compound `CCCN1C(=O)[C@H]2CC[C@@H]1CN(S(=O)(=O)c1cccc(Cl)c1)C2`, the Percent Effect was 7.5%.

As to `CCc1nn(C)c(Cl)c1CN1CCC2(C1)CN(C)C(=O)O2` (stereo not given), the Percent Effect is 6.22%.

On to `Cc1ncc(CNC(=O)NCc2c(F)cccc2OC(F)F)s1`, for which the Percent Effect was 6.42%.

As for `O=C(NCCn1ccnc1-c1cc2n(n1)CCCNC2)c1ccncc1`, the Percent Effect came out at 0.773%.

On to `COCCOCC(=O)Nc1nc2c(OC)cc(F)cc2s1`, for which the Percent Effect was 3.08%.

The record behind these values is ChEMBL document CHEMBL3988442, “University of Dundee, Small-Polar-MMV Screening Library” (2021).
